Assay [1] in a line: Inducers of the Endoplasmic Reticulum Stress Response (ERSR) in human glioma: Validation (AID 504836; active means well fitted curve in the direction sought with a large enough effect; an effect the other way counts as inactive or inconclusive). The procedure, abridged: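 Stably transfected U87-MG glioma cells carrying a GRP78-based luciferase sensor; 16 h compound incubation. Luminescence end-point read 10 min after Bright-Glo addition at room temperature.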
The target of assay [2] is Bile acid receptor (Homo sapiens) (UniProt Q96RI1). The experiment in a line: qHTS assay for small molecule agonists of farnesoid X receptor signaling (AID 588527). Further: series mostly up to about 77 µM. The conditions noted are these: HEK293T FXR-UAS-bla, beta-lactamase ratio, 16 h; stronger effect = higher value. The procedure, abridged: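 Read-out: beta-lactamase reporter fluorescence with CCF4 substrate in GeneBLAzer FXR-UAS-bla HEK293T cells, after 16 h compound exposure at 37 C. Response scaled between DMSO basal (0%) and chenodeoxycholic acid at 100 uM (100%).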
Bile acid receptor (Homo sapiens), sequence (Q96RI1 whole entry, looked up): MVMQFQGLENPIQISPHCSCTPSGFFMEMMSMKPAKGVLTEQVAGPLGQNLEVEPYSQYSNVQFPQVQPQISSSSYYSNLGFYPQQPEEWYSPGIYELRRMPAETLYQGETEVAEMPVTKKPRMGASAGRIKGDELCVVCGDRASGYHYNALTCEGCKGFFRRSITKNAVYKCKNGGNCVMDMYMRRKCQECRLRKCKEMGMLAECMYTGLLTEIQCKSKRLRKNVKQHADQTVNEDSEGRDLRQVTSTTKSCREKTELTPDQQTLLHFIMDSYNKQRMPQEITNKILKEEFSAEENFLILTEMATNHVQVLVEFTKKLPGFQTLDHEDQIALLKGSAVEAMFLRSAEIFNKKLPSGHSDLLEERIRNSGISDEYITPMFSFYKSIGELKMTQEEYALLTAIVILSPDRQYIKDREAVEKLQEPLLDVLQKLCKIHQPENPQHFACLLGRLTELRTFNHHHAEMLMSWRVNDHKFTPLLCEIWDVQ

The target in assay [3] is Ubiquitin carboxyl-terminal hydrolase 1 (Homo sapiens) (UniProt O94782). The experiment in a line: Inhibitors of USP1/UAF1: Pilot qHTS (AID 504865; active means well fitted curve in the direction sought with a large enough effect; an effect the other way counts as inactive or inconclusive;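 further: rhodamine fluorescence freed from ubiquitin-rhodamine substrate followed over time; top concentration of the series differs between compounds; nearly all actives have a fitted effect of over 35% in size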). The procedure, abridged: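 Enzyme-free wells gave the negative control, while test wells held 1nM USP1/UAF1 preincubated with compound for 15 min at room temperature. Ub-Rho at 150nM final started the reaction, and fluorescence at 480/540 nm was recorded kinetically.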
Ubiquitin carboxyl-terminal hydrolase 1 (Homo sapiens), sequence (O94782 whole entry, looked up): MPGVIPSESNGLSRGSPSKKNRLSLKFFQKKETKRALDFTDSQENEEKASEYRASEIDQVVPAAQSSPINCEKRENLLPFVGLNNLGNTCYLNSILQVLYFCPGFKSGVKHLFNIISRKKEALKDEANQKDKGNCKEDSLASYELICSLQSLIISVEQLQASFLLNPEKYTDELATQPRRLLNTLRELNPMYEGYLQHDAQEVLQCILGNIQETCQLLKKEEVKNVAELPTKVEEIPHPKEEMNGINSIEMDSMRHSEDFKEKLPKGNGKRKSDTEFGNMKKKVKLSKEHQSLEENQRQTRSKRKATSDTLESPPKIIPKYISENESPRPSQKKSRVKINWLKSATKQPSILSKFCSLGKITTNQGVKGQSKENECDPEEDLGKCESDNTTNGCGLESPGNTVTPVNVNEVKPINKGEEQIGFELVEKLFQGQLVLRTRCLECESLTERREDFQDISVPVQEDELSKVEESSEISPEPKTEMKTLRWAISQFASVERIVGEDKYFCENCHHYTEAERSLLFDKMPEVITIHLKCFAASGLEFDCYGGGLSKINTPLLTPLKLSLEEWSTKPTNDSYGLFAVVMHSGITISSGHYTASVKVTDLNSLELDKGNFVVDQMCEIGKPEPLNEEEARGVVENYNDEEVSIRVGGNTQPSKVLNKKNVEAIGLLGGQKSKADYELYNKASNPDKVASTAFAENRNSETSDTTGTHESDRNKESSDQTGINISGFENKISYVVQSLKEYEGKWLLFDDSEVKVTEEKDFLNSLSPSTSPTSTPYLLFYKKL
Background: In qHTS, concentration-response curves come from the screen itself.

Assay [4] is described as follows: qHTS for Inhibitors of ATXN expression: Validation of Cytotoxic Assay (AID 588349; active means well fitted curve in the direction sought with a large enough effect; an effect the other way counts as inactive or inconclusive; further: potency means the concentration at half of the fitted maximal effect). The method in brief: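 Cytotoxicity counter-screen: HEK293 cells exposed to compound titrations, 72 hr, 37 degrees C. Read-out is intracellular ATP (CellTiter Glo luminescence) as a viability measure.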
The nature of assay [5]: qHTS for Inhibitors of ATXN expression: Validation (AID 588378; active means well fitted curve in the direction sought with a large enough effect; an effect the other way counts as inactive or inconclusive; further: potency means the concentration at half of the fitted maximal effect; nearly all actives have a fitted effect of over 75% in size). The procedure, abridged:
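After a 2 h attachment and 24 h compound incubation, HEK293-ATXN2-FFLuc wells are read for fluorescence at 405 nm excitation/525 nm emission as a viability measure, then for Bright-Glo luminescence reflecting ATXN2 expression.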

In assay [6] the target is Estrogen receptor (Homo sapiens) (UniProt P03372). Description: qHTS assay for small molecule antagonists of estrogen receptor alpha signaling (AID 588513; active means well fitted curve in the direction sought with a large enough effect in the signal ratio, with a control signal flat, not every such curve was filed as active; the % refers to the signal ratio). The procedure, abridged: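 Antagonist-mode qHTS in ER-alpha-UAS-bla HEK 293 cells: compound titration, 0.5nM estradiol for 18 h, CCF4 fluorescence, Hill-derived IC50.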
Estrogen receptor (Homo sapiens), sequence (P03372 whole entry, looked up): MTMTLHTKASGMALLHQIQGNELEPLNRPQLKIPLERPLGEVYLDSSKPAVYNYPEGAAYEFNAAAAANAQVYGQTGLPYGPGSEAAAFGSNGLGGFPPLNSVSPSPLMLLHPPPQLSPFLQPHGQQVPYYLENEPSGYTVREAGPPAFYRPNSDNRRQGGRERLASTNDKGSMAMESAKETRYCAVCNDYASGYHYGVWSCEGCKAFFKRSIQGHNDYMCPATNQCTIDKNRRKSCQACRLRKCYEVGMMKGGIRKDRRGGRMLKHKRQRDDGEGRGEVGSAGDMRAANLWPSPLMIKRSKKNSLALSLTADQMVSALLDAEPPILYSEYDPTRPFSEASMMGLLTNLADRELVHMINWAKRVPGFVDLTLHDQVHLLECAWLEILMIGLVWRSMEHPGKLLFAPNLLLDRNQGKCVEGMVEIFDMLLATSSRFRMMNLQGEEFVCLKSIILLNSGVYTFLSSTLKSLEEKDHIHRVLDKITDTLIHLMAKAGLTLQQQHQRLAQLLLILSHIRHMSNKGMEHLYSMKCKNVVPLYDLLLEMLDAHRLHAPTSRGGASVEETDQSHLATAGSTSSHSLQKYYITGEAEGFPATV
Assay [7] shares this target. Description: qHTS assay for small molecule agonists of estrogen receptor alpha signaling (AID 588514). Further: nearly all actives have a fitted effect of over 70% in size. The method in brief:
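Read-out: CCF4 fluorescence from a beta-lactamase reporter in ER-alpha-UAS-bla HEK 293 cells after 18 hrs of compound exposure at 37 C. Normalized to 20 nM 17-beta-estradiol (100%) and DMSO (0%).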

Assay [8] addresses Bile acid receptor (Homo sapiens) (UniProt Q96RI1). The experiment in a line: qHTS assay for small molecule antagonists of farnesoid X receptor signaling (AID 588526). The method in brief: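 Antagonist mode: titrated compounds tested against chenodeoxycholic acid stimulation (normalized to 50 uM CDCA and DMSO) in GeneBLAzer HEK293T cells for 16 h. Beta-lactamase read by CCF4 fluorescence; IC50 from Hill fits.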

The target of assay [9] is Glucocorticoid receptor (Homo sapiens) (UniProt P04150). The experiment in a line: qHTS assay for small molecule agonists of glucocorticoid receptor signaling (AID 588532; active means well fitted curve in the direction sought with a large enough effect in the signal ratio, with a control signal flat; the % refers to the signal ratio). The conditions noted are these: HeLa MMTV-bla, beta-lactamase ratio, agonist, 18 h; stronger effect = higher value; percent of dexamethasone control, DMSO zero. The procedure, abridged: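 HeLa GRE-bla reporter cells; 18 h compound exposure at 37 C; 2 h CCF4 loading at room temperature; fluorescence at 460 and 530 nm; EC50 by Hill equation.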
Glucocorticoid receptor (Homo sapiens), sequence (P04150 whole entry, looked up): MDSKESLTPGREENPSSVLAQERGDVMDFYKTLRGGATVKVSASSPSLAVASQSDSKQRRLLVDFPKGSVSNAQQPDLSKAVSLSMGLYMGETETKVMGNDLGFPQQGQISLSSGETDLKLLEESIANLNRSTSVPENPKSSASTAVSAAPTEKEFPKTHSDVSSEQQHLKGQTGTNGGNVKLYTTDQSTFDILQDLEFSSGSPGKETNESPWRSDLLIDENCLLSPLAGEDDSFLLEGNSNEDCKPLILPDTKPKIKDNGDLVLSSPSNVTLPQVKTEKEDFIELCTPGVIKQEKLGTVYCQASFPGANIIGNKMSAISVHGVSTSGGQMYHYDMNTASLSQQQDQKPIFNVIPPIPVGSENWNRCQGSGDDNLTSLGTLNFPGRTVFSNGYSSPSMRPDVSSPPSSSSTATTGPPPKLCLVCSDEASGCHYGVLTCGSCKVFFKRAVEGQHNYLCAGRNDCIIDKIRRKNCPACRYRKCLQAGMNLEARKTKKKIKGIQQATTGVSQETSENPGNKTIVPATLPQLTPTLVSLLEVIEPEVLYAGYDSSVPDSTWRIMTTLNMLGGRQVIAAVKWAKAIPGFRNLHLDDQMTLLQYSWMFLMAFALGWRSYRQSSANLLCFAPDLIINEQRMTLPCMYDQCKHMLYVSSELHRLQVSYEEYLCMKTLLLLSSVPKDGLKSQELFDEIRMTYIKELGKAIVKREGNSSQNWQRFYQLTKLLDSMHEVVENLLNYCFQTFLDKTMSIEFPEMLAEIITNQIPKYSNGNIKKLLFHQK

Values joined by “and” are separate entries in the source; they are usually repeats but may differ in a detail not shown here. Equal values may be shown once. Unmarked numbers belong to inactive results. Inconclusive results are not listed. Entries that show only a call come without a potency. Active and inactive are the calls of the source. Unless noted, the call rests on the fitted dose curve.

In the case of `CCC1(c2ccccc2)C(=O)NCNC1=O`, in assay [1], the compound was classed as inactive. Besides, the activation in [2] was -0.167% and -0.256%.
With `CC(C)(N)Cc1ccc(Cl)cc1`, in assay [3], the Potency entry is “inactive”.
On to `CCCCNC(=O)NS(=O)(=O)c1ccc(C)cc1`, for which the compound was classed as inactive in [1]. Besides, the activation in assay [2] was 0.0302% and 2.67%.
As for `CNCCC(Oc1ccc(C(F)(F)F)cc1)c1ccccc1` (configuration not stated), the outcome in [1] was inactive. Besides, the figures for the Potency in assay [4] and in assay [5] were 28.2 µM (active) and 14.1 µM (active), respectively.
As for `Cc1cn([C@H]2C[C@H](N=[N+]=[N-])[C@@H](CO)O2)c(=O)[nH]c1=O`, in assay [1], the compound was called inactive. Besides, the activation in assay [2] was -3.84%.
In the case of `CC1OC(C)OC(C)O1` (configuration not stated), the Potency entry in assay [3] was “inactive”.
Consider `CCN(CC)CCOC(=O)C(O)(c1ccccc1)c1ccccc1`, for which the Potency result in assay [3] was “inactive”.
Consider `c1ccc2c(c1)Nc1ccccc1S2`, for which, in assay [6], the outcome was inactive. Further, the Potency entry in [7] is “inactive”.
`OCCOc1ccccc1`: the Potency result in assay [3], in assay [7] and in [8] was “inactive” each time. In addition, in [6], the call was inactive. Moreover, the activation was 0.0237% and -6.3% and -0.639% in [2]; 0.307% and -9.57% and -3.52% in assay [9].
Turning to `O=c1oc2ccccc2c(O)c1C(CC(O)c1ccc(-c2ccc(Br)cc2)cc1)c1ccccc1` (configuration not stated), in assay [2], the activation was -8.03%.
As for `CC(C)(C)NCC(O)c1cc(Cl)c(N)c(Cl)c1` (configuration not stated), the Potency entry in assay [3] is “inactive”.

(Values after PubChem BioAssay (NCATS).)
